# Measured values published in article PMC12136788.
# Numbering of substitutions follows the chain as printed. Over roughly 5,800 sequences, “enrichment r” has its median near 0.68; the highest 2% begin near 11. The list comes from a sample in which the highest values are over-represented; it also holds similar and randomly drawn sequences.
# T1: UNK ZnF1-6 (called full-length) (human, UniProt Q9C0B0 30-357)
# T1 sequence: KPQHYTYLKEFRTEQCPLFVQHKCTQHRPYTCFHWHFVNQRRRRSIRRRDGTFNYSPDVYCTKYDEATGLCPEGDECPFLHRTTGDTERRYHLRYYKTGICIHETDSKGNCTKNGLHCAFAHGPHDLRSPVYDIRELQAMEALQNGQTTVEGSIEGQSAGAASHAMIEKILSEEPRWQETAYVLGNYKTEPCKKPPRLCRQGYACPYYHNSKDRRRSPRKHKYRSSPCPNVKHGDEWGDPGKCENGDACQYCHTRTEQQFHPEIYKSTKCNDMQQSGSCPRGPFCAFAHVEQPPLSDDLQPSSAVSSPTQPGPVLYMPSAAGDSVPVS
# B1: chr11:113276847:113276948:+|3pUTR|ENSG00000149294|msi1|FALSE|unique (ssRNA)
# RNA: GGGAGUUCUACAGUCCGACGAUCAGAAGGGAAAAGCCAGCCCUUUGUAUAGAAAUUUUGCUUUUUUUUCCCUCAUUCUACUUUAGAACUGCAAGCUUGUGCACUGUGGAUGCGUGAAUAUUUUAGUGUGAAACGUGUUUUUGUCAACAGAGGAUUGAGCAUCA
# B2: chr5:16663783:16663884:-|3pUTR|ENSG00000145555|msi1|FALSE|bound_elsewhere (ssRNA)
# RNA: GGGAGUUCUACAGUCCGACGAUCUGAGGAUACAAAAUUCACAGAUGCUCAAGUCCCUGCUAUACAGUGGUAUAAUAUUUGCAUAGAACCUGCACACAUCUUUCCUUACCCUUUAAAUCAUCUCCAGGUUACAGAUACCUAGCACAACAGAGGAUUGAGCAUCA
# B3: chr1:186359875:186359976:-|CDS|ENSG00000047410|msi1_unk|FALSE|overlapping (ssRNA)
# RNA: GGGAGUUCUACAGUCCGACGAUCGGAAACUCAGGAUCAGUUGCUUUUGGAGAAACUAGAGAACAAAAGAAUUAAUAAGUACCUAGAUGAAAUAGUGAAAGAAGUGGAAGCCAAAGCACCAAUUUUGAAACGCCAGCGUGAGGACAACAGAGGAUUGAGCAUCA
# B4: chr3:97755980:97756081:+|3pUTR|ENSG00000080224|unk|total|mutant (ssRNA)
# RNA: GGGAGUUCUACAGUCCGACGAUCUAAUUAAAAAUCUCUUUCCUACCUUCCGUAAUUUGCCGGAUGAACUGUAUGCAUUCCGACCGAAAUUGCUUUUGUUAAAUUUACAUUUAAACACAUCUUCAUUCACUCCGAGAAGCCAUACAACAGAGGAUUGAGCAUCA
# B5: chr1:32196777:32196878:+|3pUTR|ENSG00000084652|msi1|FALSE|unique (ssRNA)
# RNA: GGGAGUUCUACAGUCCGACGAUCUUUGAAGCUAGUUCAUUGUCCUGCAGGUCCCUUCAUCUUCCAUACCUAGCCCACUCUUUUAGCCCUUACCUUAAAUCUCUCAGAUAAGUUGGUUCACAAAGAAUGUUAAGUACUGAAUCACAACAGAGGAUUGAGCAUCA
# B6: chr2:223975255:223975490:-|3pUTR|ENSG00000135919|msi1|FALSE|bound_elsewhere (ssRNA)
# RNA: GGGAGUUCUACAGUCCGACGAUCUUUAAAUUCUUUUCCCCCAUCCCCCUCCAAAGUCUUGAUAGCAAGCGUUAUUUUGGUGGUAGAAACGGUGAAAUCUCUAGCCUCUUUGUGUUUUUGUUGUUGUUGUUGUUGUUGUUUUAUCAACAGAGGAUUGAGCAUCA
# B7: ENSG00000052841:stop:overlap|stop_codon|ENSG00000052841|stop_codon|NA|stop_codon (ssRNA)
# RNA: GGGAGUUCUACAGUCCGACGAUCAGAACCGAAUCCAGACCAUCCAGUGUCACUUAAUGCUGAAGAAGGGACGGCGCUCUCCUUAGUGCACUUCUUCCUUCUCUCUUUCUCUUUACUCAUGCUCUAAAAAAAAAGAAUAAGAAACAACAGAGGAUUGAGCAUCA
# B8: chr5:136174412:136174513:+|CDS|ENSG00000113658|unk|total|mutant (ssRNA)
# RNA: GGGAGUUCUACAGUCCGACGAUCUAUGUUGGUGGAGAGGUGUAUGCGGAAUGCCUCAGUGACAGCAGCAUAUUUGUACAGAGCCGGAACUGCAACUUUCAUCAUGGCUUUCAUCCCACCACUGUCUGUAAGAUUCCCAGCAGCCAACAGAGGAUUGAGCAUCA
# B9: chr8:116846039:116846140:-|3pUTR|ENSG00000164754|msi1|FALSE|bound_elsewhere (ssRNA)
# RNA: GGGAGUUCUACAGUCCGACGAUCACAUUCAAUAUGAUGUGCCUGUAAACCAAGGAGUUUUCCCCGUUUGUAAAAAGACAUUGUAGAUAAUUGAAUGUUUGAUUUUAGAAAGGUCAUUAGUUUCUUGUUACACAUUUUGUUAGUCAACAGAGGAUUGAGCAUCA
# B10: chr11:10797513:10797714:-|3pUTR|ENSG00000110321|msi1_unk|FALSE|overlapping (ssRNA)
# RNA: GGGAGUUCUACAGUCCGACGAUCUUCUGCAUAAGGUUUUUUUGUAGUGUAAUGUCUUAAUCAUAGUCUACCAUCAAAUAUUUUAGGAGUAUCUUUAAUGUUUAGAUAGUAUAUUAGCAGCAUGCAAUAAUUACAUCAUAAGUUCAACAGAGGAUUGAGCAUCA
# B11: chr12:98549999:98550103:+|3pUTR|ENSG00000120802|unk|FALSE|unique (ssRNA)
# RNA: GGGAGUUCUACAGUCCGACGAUCUGUUUCCCAUACUGUUUUCAGCCUUUUGUUUAUAAUUAGAAAUUGUGAGAAGCUUCAUUUAGUGUUUAAAAAUGUGGGGAGAUAAAUCAGACUUAACAUGUAUGUAAGAUCAAUUCACUUCAACAGAGGAUUGAGCAUCA
# B12: chr12:909583:909684:+|3pUTR|ENSG00000060237|unk|FALSE|bound_elsewhere (ssRNA)
# RNA: GGGAGUUCUACAGUCCGACGAUCUAGCUCUGUCCUUUACUUAUUGAGACACUUUAACUUUUUCCUUUGUAUUUCCAUUGUAUUAGAUAAAUAAAUGUGAAUGUAAAAUUGUAUAAAUUACUGUACUUGAAUACUUCUGUUUCCCAACAGAGGAUUGAGCAUCA
# B13: chr12:98549999:98550103:+|3pUTR|ENSG00000120802|unk|total|mutant (ssRNA)
# RNA: B11 RNA with U60C, A61C, U83C, A84C
# B14: chr2:24000049:24000165:+|3pUTR|ENSG00000173960|unk|FALSE|unique (ssRNA)
# RNA: GGGAGUUCUACAGUCCGACGAUCGUAGCAUAUGACUGGAAACUAUAUUCAGUGCACUUUCUCCAAAAGACUACCCAGAAAAAUAGACUUAUUUUCAAAUACCAGUUAUCAAGAUAUAUUAAAUAGCUGUAUUGUUUAGAAUCUCAACAGAGGAUUGAGCAUCA
# B15: chr6:57184343:57184440:+|3pUTR|ENSG00000112208|msi1_unk|FALSE|overlapping (ssRNA)
# RNA: GGGAGUUCUACAGUCCGACGAUCUCUUCAGUUUUGUGAAUAACAAAACUAGCAAUAUUUUAAUUAUCUAUCUAGAGAUUUUUUAGAUUGAAUUCUUGUCUUGUACUAGGAUCUAGCAUAUUUCACUAUUCUGUGGAUGAAUACCAACAGAGGAUUGAGCAUCA
# B16: chr13:110149936:110150037:-|3pUTR|ENSG00000187498|msi1|FALSE|unique (ssRNA)
# RNA: GGGAGUUCUACAGUCCGACGAUCUUCUUGUAUUAUAAUUAAUUUUCUACCCCCAGAGAUAAAUGUUUGUUUAUAUCACUGUCUAGCUGUUUCAAAAUUUAGGUCCCUUGGUCUGUACAAAUAAUAGCAAUGUAAAAAUGGUUUCAACAGAGGAUUGAGCAUCA
# Molecular target: T1, UNK ZnF1-6 (called full-length)
# Assay: nsRBNS (natural sequence RNA bind-n-seq); RBNS binding buffer (assumed for nsRBNS): 25 mM Tris pH 7.5, 150 mM KCl, 3 mM MgCl2, 0.01% Triton X-100, 500 ug/ml BSA, 20 U/ml SUPERase-In, 4 C; UNK is unkempt and MSI1 is Musashi-1; names of the RNAs are library labels; protein concentration not given here; high values mean tight binding
row,Binder,binding signal
1,B1,1.38 enrichment R
2,B2,0.456 enrichment R
3,B3,4.28 enrichment R
4,B4,0.569 enrichment R
5,B5,1.19 enrichment R
6,B6,2.44 enrichment R
7,B7,0.995 enrichment R
8,B8,0.849 enrichment R
9,B9,5.22 enrichment R
10,B10,1.96 enrichment R
11,B11,6.12 enrichment R
12,B12,12.7 enrichment R
13,B13,0.419 enrichment R
14,B14,3.33 enrichment R
15,B15,6.31 enrichment R
16,B16,119 enrichment R
